Source: PubChem BioAssay (NCI)
The panel holds about 79,000 compounds, 15% with a hit somewhere; the sample as a whole holds those more often. The source made the active and inactive calls. No stated cut-off is given here; in the data, active means growth inhibition above about 70%; inactive means the rest. Where a SMILES comes first, the peptide text is derived from it. The star is where a group is joined. Cbz = O=C(OCc1ccccc1)*

Test: NCI Yeast Anticancer Drug Screen. Data for the sgs1 mgt1 strain (AID 161);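 further: 0% = growth of cultures given vehicle only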
Details: S. cerevisiae sgs1 mgt1 strain, at 50.0 µM, active compounds read high
Procedure, shortened: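 Growth of a repair-deficient yeast mutant was monitored after compound treatment and expressed as inhibition relative to vehicle-treated cultures.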

Structure (SMILES)	growth inhibition
C/C(=N\NC(=S)N1CCCC1)c1ccc[nH]1	-0.05% (inactive)
CC(CC(C)(C)C)C(=O)NC(N)=O (stereo not given)	-7.95% (inactive)
CN(C)CCC(C(N)=O)c1ccccc1 (stereo not given)	-3.7% (inactive)
CC1(O)C2C3C(I)C4C5C3C1C5C42 (stereo not given)	10.1% (inactive)
CCOC(=O)c1cnc2nc[nH]n2c1=O	-11.2% (inactive)
NC(=O)C(Cc1ccc(O)cc1)NC(=O)c1ccccc1 (stereo not given)	-0.1% (inactive)
N/C(CC/C(N)=N\O)=N\O	-11.2% (inactive)
CS(=O)(=O)N1COC(=O)[C@@H]1c1ccccc1	7% (inactive)
CCCCCCC(O)C/C=C/CCCCCC/C(C(=O)OC)=C(/O)C(=O)OCC (stereo not given)	11.5% (inactive)
[N-]=[N+]=Nc1ccc(NCCCCCC(=O)ON2C(=O)CCC2=O)c([N+](=O)[O-])c1	77.7% (active)
Cc1nc(N(C)C)oc(=O)c1Cc1ccccc1	17.4% (inactive)
CCOC(=O)CCC(NC(=O)OCc1ccccc1)C(=O)NC(CCC(=O)OCC)C(=O)OCC (stereo not given) (Cbz-Glu(OEt)-Glu(OEt)-OEt; configuration not given here)	-11.4% (inactive)
CCCCCC(Cl)(CC)CCCCC	-16.6% (inactive)
CN1CC(=O)N(CO)/C1=N\CO	-6.85% (inactive)
CCOC(=O)C(=CNc1ccc(N(CC)CC)cc1)C(=O)OCC	-8% (inactive)
CCCCCCCCCCCCN1CCCN(CCCCCCCCCCCC)CC1	7.45% (inactive)
ClC/C(=N\N1CCCCCC1)c1ccccc1	-4.75% (inactive)
COc1cccc2c(SCC(=O)Nc3ccccc3-c3ccccc3NC(=O)CSc3c4ccccc4nc4c(OC)cccc34)c3ccccc3nc12	-15.8% (inactive)
COC(=O)C1C2OC(C(Br)C2Br)C1C(=O)O (stereo not given)	7.1% (inactive)
CC(C)(S)CNCCSC(=O)c1ccccc1	23.1% (inactive)

Structure (SMILES)	growth inhibition
CCN=C(NCC)N(CC)CC	-12.8% (inactive)
Nn1cnc2nccnc2c1=O	-10.7% (inactive)
CCOC(=O)NC(=S)C1=C(N2CCOCC2)CCC1	1.95% (inactive)
COC(=O)/C=C/C(=O)N1CC(C)N(C(=O)/C=C/C(=O)OC)CC1C (stereo not given)	-9.2% (inactive)
CCn1ncc2c1nc(-c1ccccc1)c[n+]2[O-]	-34.5% (inactive)
NNc1cc(=O)[nH]c(N)n1	-31.2% (inactive)
CC(C)(C)SCC(=O)O	-24.8% (inactive)
CCOC(=O)NC(=O)c1cn(CCN2CCN(C(=O)NCCCCCCNC(=O)N3CCN(CCn4cc(C(=O)NC(=O)OCC)c(=O)n(CCN(CC)CC)c4=O)CC3)CC2)c(=O)n(CCC(CC)CC)c1=O	-6.65% (inactive)
ClC(Cl)(Cl)c1ccc(C2OCCO2)cc1	-7.85% (inactive)
CN(/N=C/c1ccccn1)C1=NCCCN1	-23% (inactive)
CCOC(=O)c1ccc(NC(=O)Oc2ccc(SC)cc2)cc1	0.4% (inactive)
COc1ccc(N=Cc2cc(Cl)cc(Cl)c2OC(=O)c2ccccc2)cc1	8.55% (inactive)
CC1(C)CCC23CCC4(C)C(CCC5C6(C)CCC(=O)C(C)(C)C6CCC54C)C2C1OC3 (stereo not given)	-4.05% (inactive)
CC(NC(=O)C(=O)c1ccccc1)c1ccccc1 (stereo not given)	-13.6% (inactive)
O=C(O)c1cc(-c2ccccc2)ccc1O	12.6% (inactive)
Cc1c(C(=O)O)n2cnnc2c2ccccc12	-38.1% (inactive)
Fc1c(F)c(-c2c(F)c(F)c(Br)c(F)c2F)c(F)c(F)c1Br	-7.45% (inactive)
CC1(C)Cc2c(oc3ncnc(N)c23)CS1	-8.8% (inactive)
CCNc1ccc(S(=O)(=O)O)cc1C(=O)O	0% (inactive)
COc1ccc(OC)c(NC(=O)C(=O)NNC(=O)c2sc(NNC(C)=O)nc2C)c1	47.4% (inactive)
